# Source: PubChem BioAssay
# Most compounds without a hit are left out; they make up all but 7.5% or so of the library.
# SMN2 splice up – increases expression of the SMN2 splice variant. Potency, µM (titrated, usually from 46.1 µM), inactives show at the top dose activity change, positive = activation, hits mostly activators. 2.8% of 210,000 active. AID 1458. HEK293 SMN2-luciferase splicing reporter, luminescence, 30-36 h; also: % of control where 0% means no effect; nearly all actives have a fitted effect of over 55% in size
#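 qHTS luciferase splicing reporter: luminescence rises when SMN2 exon 7 is included in transfected HEK293 cells. Compound exposure lasted 30-36 h at 37C, with 4.5 mM final sodium butyrate as control, followed by a ONE-Glo read.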
# FLuc modulator – inhibits or activates purified firefly luciferase, miR-21 counter-screen; AID 588342; P08659; Potency, µM (doses to about 57.5 µM), inactives show top-dose activity change, negative = inhibition, usual class: inhibitors; purified FLuc, Km substrates, luminescence inhibition; 6.9% of 360,000 active;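 also: plate controls were vehicle for no effect and reference inhibitor for full effect; nearly all actives have a fitted effect of over 55% in size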
# Target sequence (P08659 whole entry, looked up): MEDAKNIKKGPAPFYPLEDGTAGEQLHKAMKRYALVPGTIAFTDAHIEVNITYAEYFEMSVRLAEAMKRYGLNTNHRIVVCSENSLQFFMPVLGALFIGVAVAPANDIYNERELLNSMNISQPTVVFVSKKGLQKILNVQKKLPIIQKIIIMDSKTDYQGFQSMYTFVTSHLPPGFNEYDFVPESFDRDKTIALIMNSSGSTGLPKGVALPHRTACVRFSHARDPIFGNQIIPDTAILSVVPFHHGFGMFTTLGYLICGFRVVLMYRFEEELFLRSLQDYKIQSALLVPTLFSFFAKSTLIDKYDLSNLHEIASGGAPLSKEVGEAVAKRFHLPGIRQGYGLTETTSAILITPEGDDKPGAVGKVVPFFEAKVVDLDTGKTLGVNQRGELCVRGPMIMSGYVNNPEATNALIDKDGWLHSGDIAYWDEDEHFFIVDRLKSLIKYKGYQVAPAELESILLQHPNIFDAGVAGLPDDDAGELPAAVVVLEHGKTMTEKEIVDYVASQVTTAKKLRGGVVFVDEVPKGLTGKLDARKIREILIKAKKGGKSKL
#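 Purified P. pyralis luciferase (10nM final) with 10uM D-luciferin and 10uM ATP (Km levels) in 50mM Tris acetate pH 7.5, 10mM Mg acetate, 0.01% Tween-20, 0.05% BSA; qHTS 6-point titration, ~60 µM downward; luminescence read.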
# ELG1 genotox – induces genotoxicity in HEK293T cells with luciferase-tagged ELG1; HEK293T ELG1-luciferase reporter, luminescence, 16 h; Potency, µM (series often up to 46 µM), without a hit: at the top dose activity change, positive = activation, actives largely listed as activators; 1.3% of 330,000 active; AID 504466; also: % of control where 0% means no effect; nearly all actives have a fitted effect of over 60% in size
#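 16 hr compound incubation (37 °C, 5% CO2) of HEK293T cells carrying luciferase-tagged ELG1; luciferase then measured by ONE-Glo luminescence after 30 min at RT.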
# Rab9 prom act – Rab9 promoter activation; 2.8% of 320,000 active; Huh7 Rab9 promoter-luciferase reporter, luminescence, 24 h; AID 485297; Potency, µM (titrated, usually from 9.22 µM), for inactives: at the highest dose activation, negative = inhibition, hits mostly activators; also: % of control where 0% means no effect; nearly all actives have a fitted effect of over 60% in size
#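 Stable Rab9-luc Huh7, 1500 cells/well, 2 h settle; cmpd in DMSO, 24 h, 37 °C/5% CO2; luciferase reagent 10 min RT; luminescence.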
# NPC1 promoter act – activators of NPC1 promoter. Huh7 NPC1 promoter luciferase reporter, 24 h. Potency, µM (series often up to 9.22 µM), for inactives: top-dose activation, most hits filed as activators. 2.4% of 320,000 active; also: % of control where 0% means no effect; nearly all actives have a fitted effect of over 60% in size
#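 Quantitative HTS used a cell-based reporter: Huh7 cells stably bearing the NPC1 promoter upstream of luciferase were treated with compounds for 24 h, and promoter activation was read as luminescence.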
# * = called active by the depositor; ? = inconclusive; · = no result given; [ ] = another dose, or the depositor's remark. Calls follow the shape of the dose curve; as a rule, active = well fitted curve in the direction sought with a large enough effect; inconclusive = small, poorly fitted or top-dose-only effect, or another doubt; inactive = no such curve, though single readings can be large; an effect the other way counts as inactive or inconclusive. Potency is read from the fitted curve at half-maximal effect.
SMILES,SMN2 splice up,FLuc modulator,ELG1 genotox,Rab9 prom act,NPC1 promoter act
CN1OC(COC(=O)c2ccccc2)CC1c1ccccc1 (centres undefined),-13%,6.7µM*,3%,8%,?
Cc1cc(C)cc(OCC(=O)O/N=C(\N)c2ccccn2)c1,5%,?,?,-8%,-4%
Cc1ccccc1OCc1nnc2c3cnn(C)c3ncn12,19%,21µM*,?,4µM*,3.2µM*
O=C(Nc1ccc2c(c1)OCCO2)c1cncc(Br)c1,10µM*,4.8µM*,?,1.4µM*,3.5µM*
CCCOc1ccc2c(c1)C(=NN=C(N)N)c1cc(OCCC)ccc1-2,·,?,-4%,1%,-5%
O=C(Cc1c(C(=O)O)[nH]c2ccccc12)Nc1cccc(C(F)(F)F)c1,17%,?,·,·,·
Cc1nn(-c2ccccc2)c(Cl)c1/C=N/Nc1nnc(C)c(=O)[nH]1,·,-2%,-6%,-4%,-5%
Cc1ccc(C)c(OCc2cc(C(=O)N3C[C@@H](C)O[C@@H](C)C3)no2)c1,·,6µM*,?,1.6µM*,2.2µM*
Cn1cccc1C(=O)OCc1nc2ccccc2c(=O)[nH]1,·,·,6%,·,·
CC(C)CC1(C(=O)NCC2CC2)C=CCN1C(=O)c1ccccc1 (centres undefined),13µM*,·,·,·,·
Cc1[nH]n(-c2ccc(Br)cc2)c(=O)c1/C=N/NC(=O)c1ccccc1,·,2.1µM*,?,-36%,-22%
C=CCOC(=O)c1sc(NC(=O)c2ccco2)nc1C,?,9.5µM*,21µM*,?,?
COc1cccc(-c2nc3sc4c(c3c(=O)[nH]2)CCCCC4)c1,0.89µM*,0.15µM*,?,?,?
Nc1nnnn1/N=C/c1ccc(O)cc1,-11%,-15%,1%,2%,0%
COc1cccc(NC(=O)c2cccc(Cl)c2)c1,·,3.4µM*,2.1µM*,2µM*,2.5µM*
COc1ccc(-c2nsc3c(N4CCCCC4)ncnc23)cc1,-73%,0.085µM*,?,?,?
CC(C)S(=O)(=O)c1ccc(C(=O)Nc2ccc(F)cc2F)cn1,15%,2%,0%,1%,0%
COc1cccc(NC(=S)N2CCN(C(c3ccccc3)c3ccccc3)CC2)c1,-15%,4%,0%,-12%,-2%
CSc1nsc(/C=C/Nc2ccc(C)cc2)c1C#N,?,1.3µM*,·,·,·
O=C(Nc1ccc(F)cc1)c1cccc2c1C(=O)N(CC1CCCO1)C2 (centres undefined),·,-6%,1%,-2%,-11%
NNC(=O)c1cnn(Cc2ccccc2)c1N,14%,0%,6%,-8%,1%
NNc1nc(Nc2ccccc2)nc(Nc2ccccc2)n1,-4%,?,-2%,0%,9%
O=C(O)c1ccc(Cl)c(S(=O)(=O)Nc2cccc(C(=O)Nc3cccc(C(F)(F)F)c3)c2)c1,-5%,15µM*,1%,1%,-1%
CCN1C(=O)/C(=C/N2CCc3ccccc32)SC1=S,10µM*,?,6.5µM*,3.2µM*,2.8µM*
CNC(C)C#Cc1c(-c2cc(OC)c(OC)c(OC)c2)noc1C (centres undefined),·,0%,9%,-1%,-4%
SMILES,SMN2 splice up,FLuc modulator,ELG1 genotox,Rab9 prom act,NPC1 promoter act
Cc1nc(-c2ccc(Cl)cc2)sc1C1(C)CC(c2cccc(Cl)c2)=NO1 (centres undefined),·,24µM*,15%,3%,18%
COC(=O)[C@H](Cc1ccccc1)NC(=O)[C@]1(C)C[C@H]1[C@H](NC(=O)OCc1ccccc1)c1ccccc1,-18%,·,·,·,·
Cc1ccc(-n2nc3ccc(NC(=S)NC(=O)/C=C/c4ccco4)cc3n2)cc1,?,-5%,?,1%,14%
CCOc1ccc(S(=O)(=O)c2cn(C)c3cc(OC)c(OC)cc3c2=O)cc1,·,1%,-4%,-7%,-1%
COc1ccc(C(=O)Nc2cc(C)c(O)c(-c3nc4ccccc4s3)c2)cc1OC,5%,0.67µM*,·,·,·
CSc1ccccc1OCc1cc(C(=O)N(C)CCn2nc(C)cc2C)no1,·,-19%,3%,9%,8%
Cc1ccccc1-c1nc(-c2cccnc2)no1,?,11µM*,?,?,?
O=C(NCc1ccccc1Cl)C1CCCN(c2nc3ccsc3c(=O)s2)C1 (centres undefined),-2%,-2%,9%,-7%,-4%
CCC(=O)Nc1ccc(NC(=O)c2cccc(OC)c2)nc1,11µM*,11µM*,?,2.2µM*,?
O=C(Nc1cccc(Oc2ccc(C(=O)O)c(C(=O)O)c2)c1)c1ccc(-c2ccccc2)cc1,·,1.7µM*,-2%,-4%,1%
CC1=C(c2ccc(C)c(C)c2)S(=O)(=O)N=C1N1CCN(c2cccc(C(F)(F)F)c2)CC1,·,0%,·,·,·
NC(=O)[C@@H]1CCNc2c(I)cc([N+](=O)[O-])cc2C(=O)N[C@@H](CO)C(=O)N[C@@H](Cc2ccc(O)cc2)C(=O)N1,-5%,5%,-2%,-4%,-1%
CCOCCCNC(=O)CCc1nnc2n(CCC(C)C)c(=O)c3ccccc3n12,·,2%,-11%,-4%,0%
CCc1nn2c(=O)cc(COC(=O)c3ccccc3NC(=O)c3ccc(C(C)(C)C)cc3)nc2s1,·,5.4µM*,·,·,·
Cc1ccc(NC(=O)CSCc2nc3c(nnn3Cc3ccc(F)cc3)c(=O)[nH]2)c(C)c1,·,-4%,0%,2%,-5%
COc1ccc(-c2cc3nc(C)cc(C)n3n2)cc1,10µM*,7.6µM*,?,3.5µM*,3.2µM*
COc1ccc(C(=O)Nc2ccc3oc(-c4ccc(OC)cc4)nc3c2)cc1,·,-13%,·,·,·
C=CCn1c(=S)[nH]c2scc(-c3cccs3)c2c1=O,-79%,13µM*,-21%,1%,-3%
COc1cccc2sc(Nc3nc(-c4cc5ccccc5oc4=O)cs3)nc12,-8%,?,6%,-19%,-26%
COc1ccc(Nc2nc(-c3ccccc3F)nc3ccccc23)cc1OC,·,27µM*,-10%,0%,-4%
COc1cccc2c1OCC(C(=O)OCc1cccnc1)=C2,-4%,-14%,4%,1%,0%
CCOC(=O)COc1ccccc1/C=C1/NC(=O)NC1=O,-11%,6%,-1%,-1%,-1%
COCCn1c(C)cc(C(=O)COC(=O)c2ccc(N3CCCC3=O)cc2)c1C,2%,?,2%,8%,-5%
Cc1cc(/C=C2\SC(N)=NC2=O)c(C)n1-c1ccc(F)cc1,·,0.85µM*,10%,19%,19%
NC(=O)N1c2ccccc2C=Cc2ccccc21,-24%,-3%,1%,6%[46.1 µM],2%[46.1 µM]
C=CCNC(=S)NNC(=O)COc1ccc2cc(Br)ccc2c1,11µM*,-2%,?,3.2µM*,?
O=C(CCN1C(=O)/C(=C/c2ccc(Cl)cc2)SC1=S)Nc1cccc(C(=O)O)c1,·,15µM*,-4%,-3%,2%
O=C(Oc1ccc(-c2csnn2)cc1)c1cccs1,·,2.4µM*,-5%,7%,-2%
CCOC(=O)C1(Cc2ccc(OC)cc2)CCN(C(=O)c2cc3ccccc3[nH]2)CC1,19%,15µM*,2%,2%,2%
COC(=O)c1c(NC(=O)COc2c(C)ccc(C)c2C)sc2c1CCC(C)C2 (centres undefined),-10%,-7%,·,·,·
